{"source": "PubChem BioAssay (NCATS)", "note": "Records with an inconclusive call do not appear. A number with no mark means an inactive call. Calls of active or inactive are those of the source. The call rests on the fitted dose curve; in most records, active means well fitted cell-killing curve with a large enough effect; inconclusive means small, poorly fitted or top-dose-only effect, or effect the other way; inactive means flat fitted curve, though single readings scatter. On the % scale 0 is the no-effect control and ±100 the full control effect.", "data": [{"tested_on": "CASKI", "experiment": "Primary qHTS to identify gynecologic anti-cancer compounds using libraries of approved drugs and bioactive compounds (AID 1345084); further: nearly all actives have a fitted effect of over 55% in size", "conditions": "Gynecologic cancer cell panel viability, ATPlite luminescence, 48 h; series mostly up to 57.5 µM; activity change, negative = cytotoxicity: at the top concentration", "procedure,_shortened": "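Cells, 1,000 per well, were allowed to settle for 16 h at 37 C before compound addition. Five concentrations were tested for 48 h, and viability was read by ATPlite luminescence after 15 min at room temperature.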", "values": [{"smiles": "COc1c(OC2OC(CO)C(O)C(O)C2O)ccc(O)c1C(=O)OCc1ccccc1O[C@@H]1O[C@H](CO)[C@@H](O)[C@H](O)[C@H]1O", "note": "(stereo partly specified)", "activity change, negative = cytotoxicity": "-1.74% [at 25.3 µM]"}, {"smiles": "CC1CCC2(C(=O)OC3OC(CO)C(O)C(O)C3O)CCC3(C)C(=CCC4C5(C)CC(O)C(O)C(C)(C(=O)O)C5CCC43C)C2C1(C)O", "note": "(stereo unspecified)", "activity change, negative = cytotoxicity": "0.595% [at 25.3 µM]"}, {"smiles": "CC(=O)O[C@@H]1[C@H]2[C@@H](OC(=O)c3ccccc3)[C@@H](C)C[C@]2(O)[C@H](OC(C)=O)[C@@]2(C)[C@@H]3CC(C)(C)C(=O)[C@]3(OC(C)=O)C[C@@]12C", "activity change, negative = cytotoxicity": "0.642% [at 25.3 µM]"}, {"smiles": "Cc1[nH]cnc1C1CCN(c2nc3cccc4c3n2CCC4=O)CC1", "activity change, negative = cytotoxicity": "23.6%"}, {"smiles": "CN1CC[C@@H](NC(=O)Nc2ccc(C#N)cc2)C[C@@H]1c1nc2ccccc2[nH]1", "activity change, negative = cytotoxicity": "12.1%"}, {"smiles": "CC1=C2C(=O)O[C@@H](c3ccoc3)[C@]2(C)CCC1", "Potency": "inactive"}, {"smiles": "COc1ncc(-c2ccc3c(Nc4cc(Oc5cc(F)cc(F)c5)cc(C(=O)O)c4)c(S(=O)(=O)NC4CC4)cnc3c2)c(OC)n1", "activity change, negative = cytotoxicity": "13.8%"}, {"smiles": "C=C1CCC(OC(C)=O)C2(C)CC3(O)OC(=O)C(C)=C3CC12", "note": "(stereo unspecified)", "activity change, negative = cytotoxicity": "-6.42%"}, {"smiles": "C=C1CC[C@H]2[C@@](C)(CCC[C@@]2(C)C(=O)O)[C@@H]1CCC(C)CCO", "note": "(stereo partly specified)", "activity change, negative = cytotoxicity": "-8.82% [at 38.5 µM]"}, {"smiles": "CC1CCC2(C(=O)OC3OC(CO)C(O)C(O)C3O)CCC3(C(=O)O)C(=CCC4C5(C)CCC(OC6OC(C)C(O)C(O)C6O)C(C)(C)C5CCC43C)C2C1C", "note": "(stereo unspecified)", "activity change, negative = cytotoxicity": "-3.23% [at 25.3 µM]"}, {"smiles": "CCC(C)/C=C(C)/C=C/C1=CC2=C(Cl)C(=O)C(C)(OC(C)=O)C(=O)C2=CN1C1CCCCN(C(CCC(N)=O)C(=O)O)C1=O", "note": "(stereo unspecified)", "activity change, negative = cytotoxicity": "0.11% [at 25.3 µM]"}]}]}
